The results in this text go back to PubChem BioAssay AID1159580 (chemical genetic matrix, 2015).

A short description of this assay: chemical genetic growth profiling, strain panel (AID 1159580).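 Also: tested at 20 µM; growth read once vehicle control cultures reached saturation at 30 °C; 1 = growth at the plate median or of vehicle wells; lower values mean less growth of the strain.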 The note with it: growth OD.
Setting [1] is: S. cerevisiae deletion strains, locus YAL013W, strain DEP1, hits give low values.
The mark [2] stands for this setting: S. cerevisiae deletion strains, locus YGR078C, strain PAC10, hits give low values.
Where [3] appears, read: S. cerevisiae deletion strains, locus YJR075W, strain HOC1, hits give low values.
Where [4] appears, read: S. cerevisiae deletion strains, locus YPL055C, strain LGE1, hits give low values.
Setting [5] is: S. cerevisiae deletion strains, locus YPL241C, strain CIN2, hits give low values.

The whole screen tested about 5,500 compounds, of which about 2,000 (36%) were called active. About 18% were inconclusive and are not listed. This is one part of the list. A number with no mark means an inactive call. Rule as the data show it: active = normalized growth mostly below about 0.91 (no sharp cut-off); inconclusive = no clear call, values can overlap the other calls; inactive = mostly above about 0.92.

Turning to `NC(=O)CCSCCC(N)=O`, the normalized growth is 0.992 under setting [1]; 0.995 (S. cerevisiae deletion strains, locus YBR229C, strain ROT2, hits give low values); 0.996 (S. cerevisiae deletion strains, locus YDL101C, strain DUN1, hits give low values); 1.02 (S. cerevisiae deletion strains, locus YDL134C, strain PPH21, hits give low values); 0.999 (S. cerevisiae deletion strains, locus YDR150W, strain NUM1, hits give low values); 1.01 (S. cerevisiae deletion strains, locus YEL061C, strain CIN8, hits give low values). For the same compound, the normalized growth reads like this: under setting [2], 0.988; (S. cerevisiae deletion strains, locus YHR030C, strain SLT2, hits give low values) 0.972; (S. cerevisiae deletion strains, locus YHR087W, strain rtc3, hits give low values) 1; (S. cerevisiae deletion strains, locus YJR043C, strain POL32, hits give low values) 0.976; under setting [3], 1; (S. cerevisiae deletion strains, locus YLR039C, strain RIC1, hits give low values) 1.02. The normalized growth by setting is: (S. cerevisiae deletion strains, locus YLR058C, strain SHM2 (second series), hits give low values) 0.997; (S. cerevisiae deletion strains, locus YLR085C, strain ARP6, hits give low values) 1.06; (S. cerevisiae deletion strains, locus YLR262C, strain YPT6, hits give low values) 1.03; (S. cerevisiae deletion strains, locus YML094W, strain GIM5, hits give low values) 1.01; (S. cerevisiae deletion strains, locus YMR219W, strain ESC1, hits give low values) 1.01; (S. cerevisiae deletion strains, locus YMR263W, strain SAP30, hits give low values) 0.991. Further, the normalized growth by setting is: (S. cerevisiae deletion strains, locus YMR307W, strain GAS1, hits give low values) 1.09; (S. cerevisiae deletion strains, locus YNL153C, strain GIM3, hits give low values) 0.979; (S. cerevisiae deletion strains, locus YNL298W, strain CLA4 (second series), hits give low values) 0.988; (S. cerevisiae deletion strains, locus YNL322C, strain KRE1, hits give low values) 1.03; (S. cerevisiae deletion strains, locus YNR030W, strain Alg12, hits give low values) 0.981; under setting [4], 1.02. Besides, the normalized growth under setting [5] was 0.995; the normalized growth (S. cerevisiae deletion strains, locus YPR135W, strain CTF4, hits give low values) is 0.92; the normalized growth (S. cerevisiae strains, strain wild type, hits give low values) is 1.02.
Take `NC(=O)CI`: the normalized growth runs as follows: under setting [1], 0.951; (S. cerevisiae deletion strains, locus YAL040C, strain CLN3, hits give low values) 0.968; (S. cerevisiae deletion strains, locus YCL061C, strain MRC1 (second series), hits give low values) 0.98; (S. cerevisiae deletion strains, locus YDR363W, strain ESC2, hits give low values) 0.988; (S. cerevisiae deletion strains, locus YER002W, strain NOP16, hits give low values) 0.949; under setting [2], 0.907 (active). For the same compound, the normalized growth is 0.942 (S. cerevisiae deletion strains, locus YGR229C, strain SMI1, hits give low values); 0.966 under setting [3]; 0.947 (S. cerevisiae deletion strains, locus YNL175C, strain NOP13, hits give low values); 0.936 (S. cerevisiae deletion strains, locus YNL197C, strain WHI3, hits give low values); 0.972 (S. cerevisiae deletion strains, locus YNL224C, strain SQS1, hits give low values); 0.792 (active) (S. cerevisiae deletion strains, locus YOR083W, strain WHI5 (second series), hits give low values). In addition, the normalized growth under setting [4] was 0.956 and the normalized growth under setting [5] is 0.966.
